Laboratory results: the OligoGym collection

Each sequence was assayed against MUC4 (assay: pooled miR-30 sensor sort-seq; sequence = guide strand). Settings: shRNA.
Also: reference of the scale not given here.

| Sequence | sensor-assay potency score (higher = more potent) |
| --- | --- |
| TTTTTACTGACTTCCCTCGTGT | 0.677 |
| TTGTCTGTGAAGTAGAGGGAAT | -1.17 |
| TTCAGGAAGTCAATGACCGGGC | -0.298 |
| TAGTCTTGTCTTGATTCCCAGT | -0.823 |
| TTCAGGAAATAGGAGAACCTGG | -1.36 |

What follows are sequences tested against MUDENG in the same assay as above. Settings: shRNA.

| Sequence | sensor-assay potency score (higher = more potent) |
| --- | --- |
| TTGAACTGAATGCTGATCTGCA | 0.719 |
| TTGGTGGGGAGACTCAAGCTGA | -1.09 |
| AAAAACTTGAACTGAATGCTGA | -0.0187 |
| TTATTCTTAGTTGTACTTCTTC | 0.0203 |
| TAGTTTTGTATTCCAAATGTGT | -0.698 |
| TAATCTAAGTTCAAAGAGCAGT | -0.489 |
| TAAGATCCTAAAATGAAGCTTT | 0.347 |
| TAACATTTGGCATGATTCCTTC | -0.439 |
| TATCCTGAAGTGGAGATCCATT | -1.27 |
| TTCTTAGTTGTACTTCTTCCTC | -1.23 |
| TTGAATGACTCTAAAGGTGGAG | 0.345 |
| TTATTGATGCGTGAACAGCTAT | -0.441 |

The sequences below were run against MUL1 in the same assay as above. Settings: shRNA.

| Sequence | sensor-assay potency score (higher = more potent) |
| --- | --- |
| ATACACGGTCTCTAGACCCAGA | -0.85 |
| TTTAGCTCCCTTGAGCTCTTGG | -0.00208 |
| TTGCAGTTTTCCACAAACTGGC | -0.401 |
| TTAGATAGTACTGCATGCCTTG | -0.152 |
| TTCTATAACAGCATAAGGCACG | -0.579 |
| TTGAGCTCTTGGGAGACCCGGG | -0.319 |
| TACTCTTTAAATCTTCACCCAA | -0.305 |
| TAACAGACCGCACAGCTCCTTC | -0.691 |
| TTAACAGACCGCACAGCTCCTT | -0.45 |
| TTTCTTTAACAGACCGCACAGC | -0.894 |
| TATAACAGCATAAGGCACGCAT | -0.0376 |

The sequences below were run against MUM1L1 in the same assay as above. Settings: shRNA.

| Sequence | sensor-assay potency score (higher = more potent) |
| --- | --- |
| TTAGTGATCTTCCATAGGCAGT | -1.42 |
| TAACACATGCACTTTCCTCTTT | -0.0342 |
| TTTGTTTCTCTTTACAATCAAA | -1.34 |
| TTTGATTGCAGACTTCTTGTAA | 0.165 |
| TTGAGATTTATTTAGGATCTTT | -0.143 |
| TTGTGGTACATTTTGAGACAGC | -1.11 |
| TAACTGGGTAACTAATATCAGC | -1.56 |
| TAAACCAGACTATCATTCCTGT | -0.0642 |
| TTAGATACTTTGCTTCAGCTGC | -0.267 |
| TATTTGATTGCAGACTTCTTGT | 0.00671 |
| TATTTCTGATATTTAAACCAGA | -0.575 |
| TTTGTTTCCACTTCACTTGGAA | 0.402 |
